Measurements taken from PubChem BioAssay.
The source made the active and inactive calls.

Assays:
[1] = tested on: Plasmodium falciparum Sir2 (PF13_0152, Sir2A); experiment: pfSir2 binders on small-molecule microarrays, primary screen, biochemical, small-molecule microarray, 635 nm fluorescence (AID 1098); conditions: small-molecule microarray binding, fluorescence 635 nm; higher = more signal;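 note: score merges spot fluorescence intensity with its signal-to-noise ratio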
[2] = small-molecule microarray binders of probe aDKK1, primary screen, biochemical, biotinylated probe, 635/667 nm fluorescence (AID 1099); conditions: higher = more signal;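 note: score merges 667nm spot fluorescence with signal to noise across triplicate slides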
[3] = small-molecule microarray binders of probe aCHRDL2, primary screen, biochemical, biotinylated probe, 635/667 nm fluorescence (AID 1100); conditions: higher = more signal
[4] = splicing luciferase reporter signal modulators, primary screen, spliceosome inhibition project, cell-based, HEK293, splice +/- reporter (AID 1101); conditions: luminescence, 24 h, higher = more signal, called active from +8 up or from −8 down;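 note: HEK293 cells carrying a splicing-competent luciferase reporter gene; test concentration not given here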
[5] = molecular target: Fibroblast growth factor 10 (Homo sapiens) (UniProt O15520); experiment: FGF10 binders on small-molecule microarrays, primary screen, biochemical, small-molecule microarray, 635 nm fluorescence (AID 1102); conditions: FGF10 binding, fluorescence 635 nm, higher = more signal
[6] = tested on: glycogen synthase kinase-3 (GSK3A per assay name; protocol says GSK3B); experiment: GSK3 binders on small-molecule microarrays, primary screen, biochemical, small-molecule microarray, 635 nm fluorescence, GSK3A (AID 1103); conditions: small-molecule microarray binding, fluorescence 635 nm; higher = more signal; note: the record names both GSK3A and GSK3B
[7] = molecular target: Epidermal growth factor receptor (Homo sapiens) (UniProt P00533); experiment: EGFR binders on small-molecule microarrays, primary screen, biochemical, small-molecule microarray, 635 nm fluorescence (AID 1104); conditions: EGFR binding, higher = more signal;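 note: score merges 667 nm emission intensity with spot signal to noise over triplicate slides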
[8] = molecular target: Follistatin-related protein 3 (Homo sapiens) (UniProt O95633); experiment: FSTL3 binders on small-molecule microarrays, primary screen, biochemical, small-molecule microarray, 635 nm fluorescence (AID 1105); conditions: FSTL3 binding, higher = more signal;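 note: score merges emission near 667 nm and signal to noise per printed spot across three slides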
[9] = molecular target: Dickkopf-related protein 1 (Homo sapiens) (UniProt O94907); experiment: DKK1 binders on small-molecule microarrays, primary screen, biochemical, small-molecule microarray, 635 nm fluorescence scan (AID 1106); conditions: DKK1 binding, higher = more signal;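 note: score merges emission near 667 nm with signal to noise over three replicate slides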
[10] = tested on: Inhibin beta A chain (activin A); experiment: INHBA (activin A) binders on microarrays, primary screen, biochemical, small-molecule microarray, 635 nm fluorescence scan (AID 1107); conditions: small-molecule microarray binding, higher = more signal;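 note: mouse activin A protein probed at 4.33 µg/mL on printed slides; score merges bound-protein fluorescence near 667 nm with spot signal-to-noise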
[11] = tested on: Human papillomavirus type 1a protein E7 (residues 44-93); experiment: HPV1a E7 fragment binders on microarrays, primary screen, biochemical, small-molecule microarray, residues 44-93, 635 nm fluorescence (AID 1108); conditions: small-molecule microarray binding, fluorescence 635 nm; higher = more signal;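 note: E7 fragment applied at 1 µg/mL in TBST for 1 h at 4 C; score combines spot fluorescence with its signal to noise ratio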
[12] = modulators of HCV replicon luciferase signal, primary screen, HCV replication inhibitor project, Huh7 cells, luciferase reporter (AID 1109); conditions: 48 h, higher = more signal;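 note: huh7 hepatoma cells harbouring a luciferase neomycin HCV replicon reporter; luciferase luminescence as measure of HCV replicon replication; test concentration not given here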
[13] = molecular target: Left-right determination factor 2 (Homo sapiens) (UniProt O00292); experiment: LEFTY2 binders on small-molecule microarrays, primary screen, biochemical, small-molecule microarray, 635 nm fluorescence scan (AID 1110); conditions: LEFTY2 binding, higher = more signal
[14] = molecular target: Calmodulin-1 (Homo sapiens) (UniProt P0DP23); experiment: CALM1 binders on microarrays, EGTA buffer, profiling panel, biochemical, small-molecule microarray, Cy5-labelled CALM1 (AID 1111); conditions: Cy5-CALM1 binding fluorescence, higher = more signal;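 note: labelled calmodulin applied in Tris saline Tween buffer holding calcium plus EGTA and DTT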
[15] = molecular target: Calmodulin-1 (Homo sapiens) (UniProt P0DP23); experiment: calcium-bound CALM1 binders on microarrays, profiling panel, artefact control for SMM control-protein annotation, biochemical, small-molecule microarray, Cy5-labelled CALM1, plus calcium (AID 1112); conditions: Cy5-CALM1 binding fluorescence, higher = more signal;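 note: score merges spot fluorescence with signal to noise from triplicate slides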
[16] = small-molecule microarray binders of probe aWnt5a, primary screen, biochemical, biotinylated probe, 635/667 nm fluorescence (AID 1113); conditions: higher = more signal;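 note: score merges 667 nm fluorescence intensity with signal-to-noise per printed feature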
[17] = small-molecule microarray binders of probe aShh, primary screen, biochemical, biotinylated probe, 635/667 nm fluorescence (AID 1114); conditions: higher = more signal;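 note: probe is biotin-labelled aShh protein from a stem cell growth factor screen; measures binding of labelled protein to compounds printed on the slide; score merges feature fluorescence at 667 nm with signal-to-noise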
[18] = small-molecule microarray binders of probe aNog, primary screen, biochemical, biotinylated probe, 635/667 nm fluorescence (AID 1115); conditions: higher = more signal;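 note: probe is biotinylated aNog protein used at 0.15 µg/mL for 1 h at 4 C; z-score combines 667 nm fluorescence of each spot with its signal to noise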
[19] = molecular target: Torsin-1A-interacting protein 1 (Homo sapiens) (UniProt Q5JTV8); experiment: LAP1 binders from COS7 cell lysate, primary screen, small-molecule microarray, 635/667 nm fluorescence (AID 1116); conditions: COS7-hLAP1 lysate binding, 635 nm fluorescence, higher = more signal
[20] = molecular target: Alpha-bungarotoxin (Bungarus multicinctus) (UniProt P60615); experiment: alpha-bungarotoxin binders on microarray, profiling panel, artefact control for SMM control protein annotation, biochemical, small-molecule microarray, Alexa647 label, 635/667 nm fluorescence (AID 1117); conditions: alpha-BTX-A647 binding fluorescence, higher = more signal
Alpha-bungarotoxin (Bungarus multicinctus), sequence (P60615 whole entry, looked up): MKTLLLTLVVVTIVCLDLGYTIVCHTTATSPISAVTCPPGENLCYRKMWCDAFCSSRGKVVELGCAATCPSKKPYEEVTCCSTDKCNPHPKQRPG

Epidermal growth factor receptor (Homo sapiens), sequence (P00533 whole entry, looked up): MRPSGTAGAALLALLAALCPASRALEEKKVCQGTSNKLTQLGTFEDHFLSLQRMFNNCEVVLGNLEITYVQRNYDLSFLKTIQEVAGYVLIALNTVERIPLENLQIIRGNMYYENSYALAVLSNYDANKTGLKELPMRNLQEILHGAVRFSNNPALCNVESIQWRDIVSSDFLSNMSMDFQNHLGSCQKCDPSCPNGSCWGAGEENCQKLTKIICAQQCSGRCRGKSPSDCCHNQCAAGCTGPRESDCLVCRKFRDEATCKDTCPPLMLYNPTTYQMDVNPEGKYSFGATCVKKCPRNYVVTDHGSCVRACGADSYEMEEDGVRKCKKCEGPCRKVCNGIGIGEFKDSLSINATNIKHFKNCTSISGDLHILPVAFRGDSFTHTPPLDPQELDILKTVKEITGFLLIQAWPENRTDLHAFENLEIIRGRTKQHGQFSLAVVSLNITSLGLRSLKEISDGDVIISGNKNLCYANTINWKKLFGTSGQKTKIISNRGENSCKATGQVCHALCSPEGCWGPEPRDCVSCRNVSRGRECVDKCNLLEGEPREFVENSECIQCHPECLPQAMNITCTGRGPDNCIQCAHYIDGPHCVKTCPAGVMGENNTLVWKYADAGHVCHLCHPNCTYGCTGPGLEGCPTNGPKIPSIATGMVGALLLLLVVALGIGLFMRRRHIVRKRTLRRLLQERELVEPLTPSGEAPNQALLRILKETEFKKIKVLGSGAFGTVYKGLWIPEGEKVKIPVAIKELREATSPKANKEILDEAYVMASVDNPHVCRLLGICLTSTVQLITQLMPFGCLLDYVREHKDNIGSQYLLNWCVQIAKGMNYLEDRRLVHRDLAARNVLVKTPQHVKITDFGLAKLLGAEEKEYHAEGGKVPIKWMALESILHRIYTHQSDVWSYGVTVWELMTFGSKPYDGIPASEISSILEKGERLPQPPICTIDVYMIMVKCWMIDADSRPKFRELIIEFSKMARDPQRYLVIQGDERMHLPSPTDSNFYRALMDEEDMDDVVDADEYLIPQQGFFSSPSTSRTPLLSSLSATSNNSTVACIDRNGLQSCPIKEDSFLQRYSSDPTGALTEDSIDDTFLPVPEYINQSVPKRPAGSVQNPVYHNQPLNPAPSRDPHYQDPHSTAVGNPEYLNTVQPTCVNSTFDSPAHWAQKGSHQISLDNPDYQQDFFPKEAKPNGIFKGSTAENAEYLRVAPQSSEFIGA
Dickkopf-related protein 1 (Homo sapiens), sequence (O94907 whole entry, looked up): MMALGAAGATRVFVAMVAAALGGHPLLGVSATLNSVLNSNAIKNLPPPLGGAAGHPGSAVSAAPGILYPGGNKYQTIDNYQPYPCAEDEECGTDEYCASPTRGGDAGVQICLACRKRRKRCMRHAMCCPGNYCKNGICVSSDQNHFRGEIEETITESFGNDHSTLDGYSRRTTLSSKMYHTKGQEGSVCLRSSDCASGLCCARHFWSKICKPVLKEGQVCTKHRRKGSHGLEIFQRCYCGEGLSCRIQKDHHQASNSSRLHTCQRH
Torsin-1A-interacting protein 1 (Homo sapiens), sequence (Q5JTV8 whole entry, looked up): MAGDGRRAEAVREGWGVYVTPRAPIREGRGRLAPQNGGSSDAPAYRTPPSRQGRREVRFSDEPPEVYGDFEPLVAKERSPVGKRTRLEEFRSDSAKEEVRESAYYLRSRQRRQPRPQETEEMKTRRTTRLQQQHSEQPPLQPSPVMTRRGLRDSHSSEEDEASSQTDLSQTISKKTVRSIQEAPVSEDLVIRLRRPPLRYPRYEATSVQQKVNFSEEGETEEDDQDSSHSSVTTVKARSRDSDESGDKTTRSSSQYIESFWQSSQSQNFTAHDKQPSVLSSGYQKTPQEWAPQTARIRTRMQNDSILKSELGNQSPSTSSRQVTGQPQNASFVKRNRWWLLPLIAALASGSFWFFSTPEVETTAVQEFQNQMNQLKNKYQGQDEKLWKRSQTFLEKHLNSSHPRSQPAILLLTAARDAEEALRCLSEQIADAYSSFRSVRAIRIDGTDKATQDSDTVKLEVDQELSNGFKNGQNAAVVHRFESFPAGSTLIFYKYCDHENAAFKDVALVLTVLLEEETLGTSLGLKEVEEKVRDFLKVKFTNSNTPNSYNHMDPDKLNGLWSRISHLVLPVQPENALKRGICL
Fibroblast growth factor 10 (Homo sapiens), sequence (O15520 whole entry, looked up): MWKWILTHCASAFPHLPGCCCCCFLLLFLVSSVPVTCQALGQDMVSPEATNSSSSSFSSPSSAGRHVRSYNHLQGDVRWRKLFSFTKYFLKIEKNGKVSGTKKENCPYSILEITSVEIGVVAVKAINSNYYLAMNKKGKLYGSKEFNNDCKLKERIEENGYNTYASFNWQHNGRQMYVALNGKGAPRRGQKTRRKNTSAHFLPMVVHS
Follistatin-related protein 3 (Homo sapiens), sequence (O95633 whole entry, looked up): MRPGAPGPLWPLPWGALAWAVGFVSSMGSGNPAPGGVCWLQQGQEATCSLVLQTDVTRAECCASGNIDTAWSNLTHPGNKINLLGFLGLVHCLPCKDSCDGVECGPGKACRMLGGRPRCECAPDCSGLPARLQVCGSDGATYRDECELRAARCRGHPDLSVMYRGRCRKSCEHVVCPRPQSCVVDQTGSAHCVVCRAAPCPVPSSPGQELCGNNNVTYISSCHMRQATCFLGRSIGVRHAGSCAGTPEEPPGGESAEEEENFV
Left-right determination factor 2 (Homo sapiens), sequence (O00292 whole entry, looked up): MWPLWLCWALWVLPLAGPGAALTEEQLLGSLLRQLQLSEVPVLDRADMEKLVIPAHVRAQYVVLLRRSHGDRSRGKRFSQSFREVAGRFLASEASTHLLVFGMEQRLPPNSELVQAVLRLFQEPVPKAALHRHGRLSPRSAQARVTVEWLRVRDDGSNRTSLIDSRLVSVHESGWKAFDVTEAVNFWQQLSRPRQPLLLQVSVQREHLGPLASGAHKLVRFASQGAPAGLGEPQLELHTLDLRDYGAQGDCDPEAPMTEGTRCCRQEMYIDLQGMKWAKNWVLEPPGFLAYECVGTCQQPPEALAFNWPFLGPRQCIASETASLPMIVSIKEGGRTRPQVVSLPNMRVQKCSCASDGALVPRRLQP

Row | Structure (SMILES) | composite z-score [1] | composite z-score [2] | composite z-score [3] | z-score [4] | composite z-score [5] | composite z-score [6] | composite z-score [7] | composite z-score [8] | composite z-score [9] | composite z-score [10] | composite z-score [11] | z-score [12] | composite z-score [13] | composite z-score [14] | composite z-score [15] | composite z-score [16] | composite z-score [17] | composite z-score [18] | composite z-score [19] | composite z-score [20]
1 | C[N+](C)(C)CCCC[C@@H]1NC(=O)[C@H]2C[C@@H](C(=O)NCCCCCCNC(=O)CS)[C@@H](c3ccc(O)cc3)N2C1=O | -0.783 | -0.0452 | 0.782 | -0.45 (inactive) | -0.347 | -1.09 | -0.805 | -0.884 | -0.628 | 0.507 | -1.07 | -0.237 | -1.4 | -0.493 | 0.55 | -0.178 | -0.138 | -0.0604 | 1.51 | 0.539
2 | CCCC1(C(=O)OC)C=C2C(=C(c3ccccc3)C(=O)C2C)CN1 (stereo not given) | -0.495 | 0.717 | 1.16 | -1.14 (inactive) | -0.157 | -0.636 | -0.278 | -0.0458 | -0.704 | 1.44 | -0.719 | -1.85 | 0.0193 | 0.155 | -0.253 | -0.0203 | 0.108 | 1.75 | 1.05 | 0.287
3 | O=C1O[C@@H](c2ccccc2)[C@@H](c2ccccc2)N2[C@@H](c3ccccc3OCCO)[C@]3(C(=O)Nc4ccccc43)[C@@H](C(=O)O)[C@H]12 | 1.61 | -0.124 | 0.148 | -1.71 (inactive) | 0.798 | -0.269 | -0.447 | 0.0073 | -0.499 | -0.143 | 1.32 | -0.73 | -0.0445 | 0.995 | -0.842 | -0.0924 | -0.229 | -0.18 | 0.584 | 1.04
4 | CN1C(=O)C2C=CC(C(O)C=Cc3ccc([N+](=O)[O-])cc3)N(Nc3ccccc3)C2C1=O (stereo not given) | 0.967 | 0.0403 | -0.175 | 1.21 (inactive) | 0.718 | 1.15 | 0.692 | 1.06 | 0.587 | 1.02 | 1.31 | 0.599 | 0.407 | 0.447 | -0.384 | 0.0182 | 0.207 | -0.175 | 0.582 | 0.627
5 | O=C1NC(=O)C2C1C=CC(C(O)C1CC=CCC1)N2Nc1ccccn1 (stereo not given) | 1.27 | 0.228 | 0.21 | 1.17 (inactive) | 0.946 | 0.0089 | 1.25 | 0.179 | 1.33 | 1.75 | -0.643 | -0.268 | 0.571 | -0.282 | -0.589 | -0.0643 | -0.147 | -0.0852 | 1.22 | -0.29
